Source: PubChem BioAssay (The Scripps Research Institute Molecular Screening Center)
Rows were chosen to be rich in hits. Some 3.5% of all compounds tested hit in one or more screens of this group.
MITF inh = inhibitors of human MITF; inhibition, % at 2.6 µM; 0.91% of 650,000 active; O75030; AlphaScreen MITF homodimerization, bead proximity signal; in the data active = inhibition above about 50%;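 also: 0% = vehicle wells with protein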
TEAD-YAP inh = TEAD-YAP interaction inhibition; HEK-TIYL cells, TEAD-Gal4/YAP UAS-luciferase luminescence; inhibition, % at 9.12 µM; 1.4% of 640,000 active; in the data active = inhibition above about 32%;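 also: 0% = median of test compound wells and 100% = reference inhibitor wells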
GPR151 ag = human GPR151 activation; Q8TDV0; activation, % at 11.2 µM; AID 1508602; 1% of 650,000 active; PathHunter beta-arrestin GPR151 cells, luminescence; in the data active = activation above about 4.9%;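 also: 0% = median of compound wells and 100% = cells with positive control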
FBW7 activator = human FBW7 E3 ligase activation, primary screen; 0.13% of 650,000 active; normalized activity (activation), % at 26.1 µM; AlphaScreen FBW7–phospho-cyclin E peptide binding, activator screen; Q969H0; in the data active = normalized activity above about 1.9%;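 also: purified mutant Fbw7 with reduced substrate affinity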
Target sequence (Q969H0 whole entry, looked up): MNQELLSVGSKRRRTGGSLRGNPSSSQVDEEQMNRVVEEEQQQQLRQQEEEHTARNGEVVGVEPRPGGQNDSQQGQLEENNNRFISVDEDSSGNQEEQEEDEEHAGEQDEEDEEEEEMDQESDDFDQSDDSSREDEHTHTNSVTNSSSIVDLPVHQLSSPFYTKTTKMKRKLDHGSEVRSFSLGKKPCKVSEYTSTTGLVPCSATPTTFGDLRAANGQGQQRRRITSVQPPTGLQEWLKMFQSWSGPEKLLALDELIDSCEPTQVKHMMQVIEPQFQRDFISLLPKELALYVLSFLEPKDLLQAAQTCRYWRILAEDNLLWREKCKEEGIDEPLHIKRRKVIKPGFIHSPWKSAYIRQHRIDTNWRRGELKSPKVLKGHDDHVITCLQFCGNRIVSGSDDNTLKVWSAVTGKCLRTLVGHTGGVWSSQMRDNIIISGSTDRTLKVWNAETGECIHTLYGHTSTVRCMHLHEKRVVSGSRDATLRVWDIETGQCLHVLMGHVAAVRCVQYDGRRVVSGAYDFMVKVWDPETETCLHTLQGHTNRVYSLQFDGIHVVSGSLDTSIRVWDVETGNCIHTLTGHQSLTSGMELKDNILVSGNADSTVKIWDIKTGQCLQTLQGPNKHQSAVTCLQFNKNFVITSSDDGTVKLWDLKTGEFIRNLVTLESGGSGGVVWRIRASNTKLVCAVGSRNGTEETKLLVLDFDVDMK
* = called active by the depositor; . = no result given.

SMILES	MITF inh	TEAD-YAP inh	GPR151 ag	FBW7 activator
O=C(c1ccccc1)c1cc(Br)ccc1NC(=O)c1cc2ccccc2oc1=O	-11	12	1	0
CC1(C)C=C2C(=NN(c3ccc(I)cc3)C(N)=C2C#N)CO1	4	-1	0	0
C[C@@H]1C[C@@H]([C@H](O)CC2CC(=O)NC(=O)C2)C(=O)[C@@H](C)C1	-9	98*	-3	0
N#Cc1cc(F)c(N2CCNCC2)cc1Cl	1	3	0	0
O=C(Nc1ccncc1)C(=O)c1cn(Cc2ccc(Cl)cc2)c2ccccc12	8	45*	-1	0
CCN(CC)CCN(C(=O)Cc1ccc2c(c1)OCO2)c1nc2c(F)cc(F)cc2s1	-8	-13	0	0
Cc1ccc(C=C2C(=O)NC(=S)NC2=O)o1	67*	10	0	0
O=C(NC(Oc1ccccc1)C(Cl)(Cl)Cl)c1ccco1 (stereo unspecified)	10	5	1	0
C[C@H]1CCC/C=C/C2C[C@H](O)C[C@H]2[C@H](O)/C=C/C(=O)O1 (stereo partly specified)	3	.	2	2.1*
CC1(c2ccc3ccccc3c2)NC(=O)N(CC(=O)Nc2ccc(C#N)c(Cl)c2)C1=O (stereo unspecified)	9	1	0	0
O=C1NC(=S)NC(=O)C1=Cc1ccc(-c2ccc(Cl)c(C(=O)O)c2)o1	69*	-6	1	-1
COc1cc(CN2CCN(Cc3ccccc3)CC2)ccc1O	41	0	-2	0
CC[C@@]1(O)C[C@H](O[C@H]2C[C@H](N(C)C)[C@H](O)[C@H](C)O2)c2c(cc3c(c2O)C(=O)c2c(O)cccc2C3=O)[C@H]1C(=O)OC	17	51*	0	0
CCOC(=O)C1C2NC(=S)N(c3ccc(Br)cc3)C1(C)Oc1ccc(OC)cc12 (stereo unspecified)	17	63*	-1	0
C=CCN1C(=O)CC(=O)NC1=O	9	8	-1	0
O=[N+]([O-])c1cccc(CN2CCN(c3ccccc3)CC2)c1	36	4	0	0
CCOc1cc(CN2CCN(CCO)CC2)ccc1OC	8	5	-1	1
CC(=O)N1CCC2(CC1)OCc1cc(-c3ccc(Cl)cc3)ccc1O2	19	2	1	1
Fc1ccc(F)c(CN2CCN(Cc3ccccc3)CC2)c1	-2	-2	4	0
CCCCCCSc1nc2ccccc2c(=O)n1-c1cccc(C)c1	12	18	1	0
Nc1ncnc2c1ncn2[C@@H]1O[C@H](COP(=O)(O)CP(=O)(O)OP(=O)(O)O)[C@H](O)C1O (stereo partly specified)	11	-4	-1	0
COC1=CC(=O)O[C@@H](CCc2ccc3c(c2)OCO3)C1	21	12	2	0
CCN1CCN(Cc2ccc(F)c(Br)c2)CC1	44	-2	1	0
COc1ccccc1-n1c(/C=C/c2ccc(N(C)C)cc2)nc2ccccc2c1=O	-16	-12	0	2.3*
c1cc2c(cc1-c1ccc3c(c1)OCO3)COC1(CCNCC1)O2	-10	9	-1	1
SMILES	MITF inh	TEAD-YAP inh	GPR151 ag	FBW7 activator
COc1cccc(C(c2c(O)[nH]c(=S)[nH]c2=O)N2CCOCC2)c1OC (stereo unspecified)	9	-12	0	0
Cc1ccc(N2C(=O)NC(=O)/C(=C/c3ccc([N+](=O)[O-])o3)C2=O)cc1	70*	0	0	0
CN1CCN(Cc2ccc(F)cc2F)CC1	41	2	2	0
Clc1ccc(CN2CCNCC2)cc1	15	-11	0	0
O=C(c1ccccc1)C(CN1CCCC1)c1ccccc1 (stereo unspecified)	0	54*	0	0
COc1cc(C)c(/C=C/[N+](=O)[O-])cc1C(C)C	-9	37*	0	0
CN(N=O)c1ccc(O)c(O)c1	77*	2	1	0
CN1C(=O)NC(=O)/C(=C/c2ccc(I)o2)C1=O	63*	6	0	-1
CCOC(=O)C1C2NC(=S)N(c3ccc(Cl)cc3)C1(C)Oc1ccc(Br)cc12 (stereo unspecified)	19	54*	1	0
C=CCOC(=O)C1C2NC(=S)NC1(C)Oc1ccccc12 (stereo unspecified)	0	36*	0	0
CN1CC=C(c2noc(CCC(=O)Nc3nc4ccccc4s3)n2)CC1	29	-30	-1	1
CC1(C)C2CCC1(C)C(NCC(O)c1ccccc1)C2 (stereo unspecified)	37	-4	2	0
CC(C)n1ccc(C(=O)Nc2cc3ccccc3oc2=O)n1	-4	63*	-5	0
COc1ccc2sc(N3CCN(C)CC3)nc2c1	7	37*	-5	0
CN(C)CCOC(=O)NC(OCCN(C)C)C(Cl)(Cl)Cl (stereo unspecified)	3	-3	2	0
Cn1c(N)c(C(=O)COC(=O)C(O)(c2ccccc2)c2ccccc2)c(=O)n(C)c1=O	6	5	-1	0
CC(C#N)CN1CC2(C)CC1CC(C)(C)C2 (stereo unspecified)	39	-1	0	0
CNc1ccccc1C(=O)O	-11	1	-3	1
C[C@H]1OC(O[C@H]2[C@@H](O)CC(O[C@H]3[C@@H](O)C[C@H](O[C@H]4CC[C@]5(C)C6CC[C@]7(C)[C@@H](C8=CC(=O)OC8)[C@@H](O)C[C@]7(O)[C@@H]6CC[C@@H]5C4)O[C@@H]3C)O[C@@H]2C)C[C@H](O)C1O (stereo partly specified)	11	78*	3	0
C[C@]12CC[C@H](O)C[C@H]1CC[C@@H]1[C@@H]2CC[C@]2(C)[C@@H](C3=CC(=O)OC3)[C@@H](O)C[C@]12O	22	95*	-1	0
CCCCOc1ccc(CC2C(=O)NC(=O)NC2=O)cc1	0	-3	1	0
Cc1ccc(-n2c(/C=C/c3ccccc3Br)nc3ccccc3c2=O)cc1	-8	51*	0	0
Cc1ccc2c(c1)C1CN(C)CCC1N2C(=O)c1ccccc1F (stereo unspecified)	14	1	0	0
N/C(=N/[N+](=O)[O-])N1CCN(C(=O)Nc2ccc(Cl)cc2)CC1	21	7	4	0
NCCc1cc(O)c(O)cc1O	114*	-9	0	0
Cc1[nH]c2c(Cl)c(Cl)ccc2c1CCN	3	24	1	0
CN1CCc2nc(SCc3ccccc3F)c(C#N)cc2C1	-7	-5	0	0
Cc1cncc2cccc(N3CCNCC3)c12	14	38*	-1	0
COC1=CC(=O)O[C@H](/C=C/c2ccc3c(c2)OCO3)C1	1	78*	1	1
CC1CCC(C(C)C)C(OC(=O)Cn2c(COc3ccccc3)[n+](C)c3ccccc32)C1 (stereo unspecified)	-11	37*	2	0
